Experimental data published in PubChem BioAssay (NCI).
The panel holds about 83,000 compounds, 20% with a hit somewhere; the sample as a whole holds those more often.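 Activity criterion: percent growth below 10, measured after cells in 96-well plates were exposed to a single compound concentration for 48 hours.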 A number with no mark means an inactive call. Activity calls are given as the source filed them.

The molecules below were run on COLO 205 colon (assay: NCI-60 one-dose screen, 48 h (100 = growth as untreated, 0 = no growth, -100 = all killed)). Conditions: 10 µM unless noted.

For `O=[N+]([O-])c1cc(/C=N/Nc2nc(N/N=C/c3ccc(Cl)c([N+](=O)[O-])c3)nc(N3CCCCC3)n2)ccc1Cl`, which growth is on record?
The growth was 100%.

For `C#Cc1nc(C(C)=O)cs1`, which growth is on record?
Its growth is 115%.

`O=C1[C@H]2Cc3c([nH]c4ccccc34)[C@@H](c3c(Cl)cccc3Cl)N2C(=O)CN1C1CCN(CC2CCCCC2)CC1` was tested. Which growth did it give?
Its growth is 105%.

For `O=C1Nc2ccccc2/C1=C/c1ccc(COCC2CO2)n1-c1ccc(O)cc1` (stereo not drawn), which growth is on record?
Its growth is 116%.

How did the growth turn out when `CCOc1ccc(NC2=C(Cl)C(=O)c3nc(C)ccc3C2=O)cc1` was run?
Its growth is 98.2%.

How did the growth turn out when `O=S(=O)(NCCCNc1nccc(-c2[nH]c(-c3ccccc3)nc2-c2ccc(Cl)c(O)c2)n1)c1cccc(F)c1` was run?
The growth was 87.9%.

How did the growth turn out when `CN1CCN(Cc2ccc(NC(=O)c3cncc(C#Cc4cnc5ccc(OCC6(C)COC6)nn45)c3)cc2C(F)(F)F)CC1` was run?
The growth was -58.5% (active).

How did the growth turn out when `COc1cc2c(cc1OC)C(Sc1ccc(F)cc1)c1c(nc(N)c(C#N)c1N)O2` (stereo not drawn) was run?
The growth was -45.3% (active).

Which growth does the source give for `Cc1nc(-c2ccccc2O)ccc1C(=O)N=Nc1c(O)[nH]c2ccc(Br)cc12` here?
Its growth is 105%.

Which growth does the source give for `COc1cc(-c2nnc(SCc3ccc(O)c4ncccc34)n2-c2ccccc2)cc(OC)c1OC` here?
Its growth is 10.1%.

`NS(=O)(=O)c1ccc(-n2cc(CN3CCCCC3)nn2)cc1` was tested. Which growth did it give?
The growth was 119%.

Which growth does the source give for `COc1cc(/C=C2\C(=O)Nc3ccccc32)ccc1OCc1ccc(Cl)cc1` here?
The growth was 116%.

`Cc1ccc(-c2nnc(SCc3ccc(O)c4ncccc34)o2)cc1` was tested. Which growth did it give?
The growth was 88.2%.
